Experiment [1] addresses Estrogen receptor (Homo sapiens) (UniProt P03372). Kind of experiment: OT_ERa_GFPERaERE_0120: Odyssey Thera (OT) 2-hour HeLa Transcription Induction Assay for Estrogen Receptor (AID 2283382). The essentials: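 Fluorescence-microscopy images of the GFP-ERα/ERE reporter, scored by high-content image algorithms, give the readout. HeLa exposure lasted 2 h, and only signal increase over DMSO was fitted.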

In experiment [2] the target is Bile acid receptor (Homo sapiens) (UniProt Q96RI1). The experiment in a line: OT_FXR_FXRSRC1_0480: Odyssey Thera (OT) 8-hour HEK293T Protein-Complementation Assay for Farnesoid X receptor/SRC-1 Co-activator (AID 2283383). The essentials:
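Binding of FXR to coactivator SRC-1 was read as fluorescence from a reconstituted split reporter in HEK293T cells, 8 h after chemical addition. Only increases in signal versus DMSO were fit.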

Experiment [3] addresses Retinoic acid receptor RXR-alpha (Homo sapiens) (UniProt P19793). Kind of experiment: OT_NURR1_NURR1RXRa_0480: Odyssey Thera (OT) 8-hour HEK293T Protein Complementation Assay for Nurr1/retinoid X receptor (RXR) (AID 2283385). The essentials: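 Interaction of Nurr1 with RXRα read as reconstituted reporter fluorescence in a HEK293T fragment-complementation system, 8 h post-treatment; increase over DMSO baseline analysed.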

The target of experiment [4] is Peroxisome proliferator-activated receptor gamma (Homo sapiens) (UniProt P37231). The experiment in a line: OT_PPARg_PPARgSRC1_0480: Odyssey Thera (OT) 8-hour Protein-Complementation Assay for Peroxisome Proliferator-activated Receptor Gamma / SRC-1 Co-activator (AID 2283387). The essentials: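 Read-out: 488 nm N/C fluorescence ratio from complemented Venus YFP fragments, ≥350 cells per image, gain-of-signal fitted against DMSO baseline. Fusions of PPARg/SRC-1 with IFP1/IFP2 expressed transiently in HEK293T; compounds applied 8 h.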

Experiment [5] shares this target. Kind of experiment: OT_PPARg_PPARgSRC1_1440: Odyssey Thera (OT) 24-hour Protein-Complementation Assay for Peroxisome Proliferator-activated Receptor Gamma/ SRC-1 Co-activator (AID 2283388). The essentials: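 HEK293T transiently transfected with PPARg/SRC-1 split-Venus YFP fusions 48 h before dosing, then treated 24 h at 37C. Fixed cells imaged; nuclear/cytoplasmic 488 nm fluorescence ratio, gain of signal versus DMSO.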

The target in experiment [6] is Retinoic acid receptor RXR-alpha (Homo sapiens) (UniProt P19793). The experiment in a line: OT_NURR1_NURR1RXRa_1440: Odyssey Thera (OT) 24-hour HEK293T Protein Complementation Assay for Nurr1/retinoid X receptor (RXR) (AID 2283386). The essentials: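 Gain in fluorescence, fitted relative to DMSO, reflects Nurr1–RXRα association in HEK293T cells after 24 h dosing. Bait and prey are each linked to a reporter-protein fragment that reassembles on interaction.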

In experiment [7] the target is Estrogen receptor beta (Homo sapiens) (UniProt Q92731). Kind of experiment: OT_ER_ERbERb_1440: Odyssey Thera (OT) 24-hour HEK293T Protein-Complementation Assay for Estrogen Receptor-beta/-beta Homodimer (AID 2283380).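 Note: fluorescence gain from ER beta LBD homodimer complementation read by laser scanning cytometry; scored as signal increase over DMSO baseline for both agonists and antagonists.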 The essentials: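 HEK293T cells stably expressing human ER-beta LBD (aa 310-547) PCA homodimer pair, dosed 24 h; formaldehyde-fixed, Draq5-stained. Readout: increase in nuclear (agonist) or nuclear plus cytoplasmic (antagonist) fluorescence intensity versus DMSO, gain-of-signal fitting.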

The target of experiment [8] is Bile acid receptor (Homo sapiens) (UniProt Q96RI1). Kind of experiment: OT_FXR_FXRSRC1_1440: Odyssey Thera (OT) 24-hour HEK293T Protein-Complementation Assay for Farnesoid X receptor/SRC-1 Co-activator (AID 2283384). The method, boiled down: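 Protein-fragment complementation: FXR and SRC-1 fused to reporter fragments that reassemble on interaction, read by fluorescence intensity. Human HEK293T cells measured 24 h post-dose; positive-direction fit versus DMSO.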

Experiment [9] concerns the target Agonist Androgen Response Element (ARE), AR (gene 367) (UniProt P10275). Kind of experiment: OT_AR_ARELUC_AG_1440: Odyssey Thera (OT) 24-hour CHO-K1 Luciferase Assay for Agonist Androgen Response Element (ARE) (AID 2283379). The essentials: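 Luminescence increase above DMSO, read after a 24 h compound treatment of CHO-K1 cells expressing an androgen response element luciferase reporter, gives the single primary endpoint; concentration-response fitting used the positive direction.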

In experiment [10] the target is mouse Estrogen Receptor alpha (Era), Esr1 (gene 13982) (UniProt P19785). Kind of experiment: NVS_NR_mERa: NovaScreen (NVS) Nuclear Receptor Binding Assay for mouse Estrogen Receptor alpha (Era) (AID 2283378).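 Note: hit means loss of bound radioligand signal relative to DMSO.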 The essentials: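 Cell-free radioligand competitive displacement binding, read by filter-based scintillation counting 18 h after dosing. Primary screen run in duplicate at 25 uM, actives retested in concentration series; loss of signal versus DMSO.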

Inconclusive results are not listed. Active and inactive are the calls of the source. Rule for the calls: active = hit-call score of the fitted dose curve at least 0.9, where 1 is the maximum; inconclusive = response in the unintended direction; inactive = score below 0.9.

Estrogen receptor beta (Homo sapiens), sequence (Q92731 whole entry, looked up, the tested form may be a part): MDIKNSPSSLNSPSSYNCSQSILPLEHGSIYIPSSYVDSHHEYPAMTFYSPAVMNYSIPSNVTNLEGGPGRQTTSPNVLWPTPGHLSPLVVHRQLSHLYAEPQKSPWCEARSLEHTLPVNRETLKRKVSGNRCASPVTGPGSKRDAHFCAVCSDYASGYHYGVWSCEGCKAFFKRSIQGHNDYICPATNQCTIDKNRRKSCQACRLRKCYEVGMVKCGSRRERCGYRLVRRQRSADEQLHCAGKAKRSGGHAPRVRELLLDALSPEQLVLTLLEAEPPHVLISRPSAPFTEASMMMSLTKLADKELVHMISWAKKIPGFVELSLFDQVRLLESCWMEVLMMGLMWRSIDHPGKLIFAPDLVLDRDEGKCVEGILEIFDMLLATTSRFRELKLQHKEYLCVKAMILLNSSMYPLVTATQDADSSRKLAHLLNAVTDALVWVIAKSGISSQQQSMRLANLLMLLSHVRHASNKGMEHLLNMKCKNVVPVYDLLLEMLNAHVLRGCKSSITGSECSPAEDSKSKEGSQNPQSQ
Peroxisome proliferator-activated receptor gamma (Homo sapiens), sequence (P37231 whole entry, looked up, the tested form may be a part): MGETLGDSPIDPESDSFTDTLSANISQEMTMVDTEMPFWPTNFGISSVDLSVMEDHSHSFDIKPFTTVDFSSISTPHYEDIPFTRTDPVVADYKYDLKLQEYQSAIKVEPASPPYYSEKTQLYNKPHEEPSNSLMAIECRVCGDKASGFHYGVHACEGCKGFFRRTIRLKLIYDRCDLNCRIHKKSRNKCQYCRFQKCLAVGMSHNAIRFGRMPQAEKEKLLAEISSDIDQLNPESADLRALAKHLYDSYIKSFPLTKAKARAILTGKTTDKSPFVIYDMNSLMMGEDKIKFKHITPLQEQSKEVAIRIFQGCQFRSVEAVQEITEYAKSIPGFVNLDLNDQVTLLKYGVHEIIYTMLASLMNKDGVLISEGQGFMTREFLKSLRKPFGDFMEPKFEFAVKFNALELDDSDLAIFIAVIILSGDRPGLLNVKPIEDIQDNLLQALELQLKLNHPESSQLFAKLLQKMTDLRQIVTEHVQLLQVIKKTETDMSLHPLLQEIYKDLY
Agonist Androgen Response Element (ARE), AR (gene 367), sequence (P10275 whole entry, looked up): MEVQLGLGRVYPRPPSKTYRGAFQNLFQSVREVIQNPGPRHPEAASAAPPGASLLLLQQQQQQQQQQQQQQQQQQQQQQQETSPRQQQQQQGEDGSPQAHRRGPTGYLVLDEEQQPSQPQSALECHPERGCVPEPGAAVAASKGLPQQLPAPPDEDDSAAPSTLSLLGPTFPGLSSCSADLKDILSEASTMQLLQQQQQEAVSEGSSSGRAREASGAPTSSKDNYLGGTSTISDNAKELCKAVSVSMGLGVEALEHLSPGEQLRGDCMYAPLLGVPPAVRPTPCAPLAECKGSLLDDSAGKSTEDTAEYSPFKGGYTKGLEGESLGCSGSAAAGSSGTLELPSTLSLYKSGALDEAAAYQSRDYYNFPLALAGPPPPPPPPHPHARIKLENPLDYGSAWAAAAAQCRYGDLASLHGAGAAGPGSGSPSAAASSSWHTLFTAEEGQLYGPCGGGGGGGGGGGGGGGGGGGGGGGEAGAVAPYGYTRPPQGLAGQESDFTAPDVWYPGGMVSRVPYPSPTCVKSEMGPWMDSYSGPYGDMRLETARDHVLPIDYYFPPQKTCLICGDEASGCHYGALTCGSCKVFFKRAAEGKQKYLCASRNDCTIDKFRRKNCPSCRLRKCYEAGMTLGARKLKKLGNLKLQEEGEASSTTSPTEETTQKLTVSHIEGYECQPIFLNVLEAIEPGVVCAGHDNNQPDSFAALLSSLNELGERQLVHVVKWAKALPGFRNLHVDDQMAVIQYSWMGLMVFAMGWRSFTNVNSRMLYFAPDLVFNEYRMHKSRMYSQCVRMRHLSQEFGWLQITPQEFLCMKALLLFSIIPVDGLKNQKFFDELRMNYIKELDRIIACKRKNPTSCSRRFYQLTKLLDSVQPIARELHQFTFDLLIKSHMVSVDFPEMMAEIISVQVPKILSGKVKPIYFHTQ
Estrogen receptor (Homo sapiens), sequence (P03372 whole entry, looked up): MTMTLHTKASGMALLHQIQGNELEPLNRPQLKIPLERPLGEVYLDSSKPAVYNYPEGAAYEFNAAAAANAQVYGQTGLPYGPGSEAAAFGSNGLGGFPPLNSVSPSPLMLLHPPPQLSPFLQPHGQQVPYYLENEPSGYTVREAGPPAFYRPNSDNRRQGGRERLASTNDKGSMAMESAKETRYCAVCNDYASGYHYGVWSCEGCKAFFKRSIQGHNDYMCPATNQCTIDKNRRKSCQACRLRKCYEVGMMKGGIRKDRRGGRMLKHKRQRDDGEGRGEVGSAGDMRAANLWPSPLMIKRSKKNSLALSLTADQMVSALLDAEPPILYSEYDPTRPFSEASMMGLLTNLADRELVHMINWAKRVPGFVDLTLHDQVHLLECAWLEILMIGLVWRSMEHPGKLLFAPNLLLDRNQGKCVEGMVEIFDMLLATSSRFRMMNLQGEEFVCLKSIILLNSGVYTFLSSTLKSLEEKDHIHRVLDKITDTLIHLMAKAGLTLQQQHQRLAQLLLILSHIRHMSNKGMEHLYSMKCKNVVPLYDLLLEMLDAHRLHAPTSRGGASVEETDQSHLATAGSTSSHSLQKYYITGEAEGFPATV
Retinoic acid receptor RXR-alpha (Homo sapiens), sequence (P19793 whole entry, looked up, the tested form may be a part): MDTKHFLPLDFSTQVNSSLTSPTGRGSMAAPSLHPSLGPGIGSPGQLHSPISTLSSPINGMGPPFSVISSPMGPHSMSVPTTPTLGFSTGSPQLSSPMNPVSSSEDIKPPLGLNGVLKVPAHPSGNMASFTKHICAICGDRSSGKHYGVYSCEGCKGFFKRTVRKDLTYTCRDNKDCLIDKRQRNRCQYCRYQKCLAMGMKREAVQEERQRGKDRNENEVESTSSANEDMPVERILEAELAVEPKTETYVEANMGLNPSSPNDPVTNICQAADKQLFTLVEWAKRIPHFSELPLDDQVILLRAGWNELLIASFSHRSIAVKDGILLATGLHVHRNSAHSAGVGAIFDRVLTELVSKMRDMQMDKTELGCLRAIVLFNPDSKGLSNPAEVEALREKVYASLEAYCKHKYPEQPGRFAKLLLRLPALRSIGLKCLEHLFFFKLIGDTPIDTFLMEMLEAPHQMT
mouse Estrogen Receptor alpha (Era), Esr1 (gene 13982), sequence (P19785 whole entry, looked up): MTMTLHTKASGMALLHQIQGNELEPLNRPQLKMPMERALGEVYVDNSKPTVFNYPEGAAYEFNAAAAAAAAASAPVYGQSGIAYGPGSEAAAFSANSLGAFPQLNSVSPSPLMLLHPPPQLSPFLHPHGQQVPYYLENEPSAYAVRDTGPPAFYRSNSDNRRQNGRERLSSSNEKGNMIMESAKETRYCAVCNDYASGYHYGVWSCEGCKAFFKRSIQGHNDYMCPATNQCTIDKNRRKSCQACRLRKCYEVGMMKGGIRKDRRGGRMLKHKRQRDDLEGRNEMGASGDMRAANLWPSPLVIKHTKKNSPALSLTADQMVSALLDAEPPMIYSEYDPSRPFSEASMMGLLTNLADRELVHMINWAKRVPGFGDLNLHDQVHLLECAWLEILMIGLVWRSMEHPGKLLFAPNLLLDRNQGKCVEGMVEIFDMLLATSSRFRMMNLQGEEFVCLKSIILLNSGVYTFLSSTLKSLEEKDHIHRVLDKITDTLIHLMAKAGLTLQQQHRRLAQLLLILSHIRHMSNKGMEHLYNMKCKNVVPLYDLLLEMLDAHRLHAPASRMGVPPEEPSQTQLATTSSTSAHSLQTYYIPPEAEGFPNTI
Bile acid receptor (Homo sapiens), sequence (Q96RI1 whole entry, looked up, the tested form may be a part): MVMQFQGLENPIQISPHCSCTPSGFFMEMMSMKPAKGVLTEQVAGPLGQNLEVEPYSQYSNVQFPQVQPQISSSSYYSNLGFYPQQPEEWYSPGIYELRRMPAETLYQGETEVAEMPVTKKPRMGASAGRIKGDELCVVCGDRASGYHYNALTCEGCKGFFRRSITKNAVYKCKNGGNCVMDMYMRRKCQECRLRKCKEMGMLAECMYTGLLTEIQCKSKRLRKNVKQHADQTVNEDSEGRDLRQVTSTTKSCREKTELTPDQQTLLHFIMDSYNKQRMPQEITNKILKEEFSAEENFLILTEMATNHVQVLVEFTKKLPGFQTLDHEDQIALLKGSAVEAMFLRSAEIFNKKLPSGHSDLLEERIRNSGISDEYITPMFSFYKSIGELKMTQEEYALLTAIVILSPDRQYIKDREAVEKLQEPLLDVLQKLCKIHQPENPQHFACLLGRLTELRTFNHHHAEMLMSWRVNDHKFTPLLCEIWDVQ

On to `CCCCOC(=O)C(C)O` (stereo unspecified), for which the concentration at half-maximal activity (AC50) – broadly, the midpoint of the concentration-response curve, whichever way the signal moves – in experiment [1] is 2.95 µM (active). Besides, the call in experiment [2], in experiment [3], in [4] and in experiment [5] was inactive.

For the molecule `CCCCOC(=O)[C@H](C)O`, the molecule was called inactive in [1], in experiment [3], in experiment [6], in experiment [4] and in experiment [5].

With `CCCCC(CC)COC(=O)c1ccc(N(C)C)cc1` (stereo unspecified), the molecule was classed as inactive in experiment [7], in [1], in [4] and in experiment [5]. Moreover, the AC50 in experiment [2] is 32.7 µM (active); in experiment [8] it was 50 µM (active); in experiment [3], 77.7 µM (active); in experiment [6] it was 76 µM (active).

As to `Cc1ccc([N+](=O)[O-])c(C)c1`, the result in experiment [1], in experiment [8], in experiment [3], in experiment [4] and in [5] was inactive.

`N#Cc1ccccc1O`: the result in experiment [1], in experiment [8], in experiment [6], in experiment [4] and in experiment [5] was inactive.

Consider `CCOC(OCC)OCC`, for which the outcome in experiment [7], in [1], in experiment [6], in [4] and in experiment [5] was inactive.

Turning to `CCN=C1C=CC(=C(c2ccc(N(CC)CC)cc2)c2ccc(N(CC)CC)cc2)c2ccccc21`, the call in [9], in experiment [7], in experiment [1], in experiment [4] and in experiment [5] was inactive.

Consider `CCc1cc(Cc2cc(CC)c(N)c(CC)c2)cc(CC)c1N`, for which the call in experiment [7], in experiment [1], in experiment [8], in experiment [4] and in experiment [5] was inactive. The half-maximal activity concentration (AC50) is 11.8 µM (active) in experiment [2] and 11.5 µM (active) in experiment [3].

For `CCCCCCCCCc1ccc(OCCO)cc1`, the molecule was classed as inactive in experiment [10], in experiment [1], in experiment [3], in experiment [4] and in experiment [5]. The AC50 in [9] was 0.238 µM (active); in experiment [7], 4.63 µM (active); in [2] it was 4.7 µM (active); in experiment [8] it was 28.8 µM (active); in [6], 32.9 µM (active).

Regarding `CCCCCCCCn1sc(Cl)c(Cl)c1=O`, the concentration at half-maximal activity (AC50) in experiment [10] was 25 µM (active). In addition, the molecule was classed as inactive in experiment [1], in experiment [3] and in [6].

`CC(C)Nc1ccc(NC(C)C)c2c1C(=O)c1ccccc1C2=O`: the AC50 is 19.1 µM (active) in experiment [7] and 18.2 µM (active) in experiment [8]. The outcome in experiment [1], in experiment [3], in [6], in experiment [4] and in experiment [5] was inactive.

On to `COCCOCCC[Si](C)(O[Si](C)(C)C)O[Si](C)(C)C`, for which the molecule was classed as inactive in [10], in experiment [9], in experiment [1], in experiment [8], in experiment [4] and in [5]. Moreover, the half-maximal activity concentration (AC50) in experiment [7] was 53.3 µM (active); in [2], 50 µM (active); in experiment [3], 33.2 µM (active); in experiment [6] it was 90.4 µM (active).

Turning to `O=C(c1ccccc1)c1ccc(O)cc1O`, the results for the AC50 in [10] and in [1] were 1.22 µM (active) and 6.29 µM (active), respectively. Also, the call in [2], in experiment [8], in experiment [3], in experiment [4] and in [5] was inactive.

As for `CC(C)(C)c1cc(Cc2cc(C(C)(C)C)c(O)c(C(C)(C)C)c2)cc(C(C)(C)C)c1O`, the outcome in experiment [7], in experiment [1], in experiment [2], in [6], in [4] and in experiment [5] was inactive. For the same molecule, the half-maximal activity concentration (AC50) in experiment [8] was 6.6 µM (active).

As to `CC(C)OC=O`, the outcome in experiment [1], in experiment [2], in [8], in [3], in [6] and in [4] was inactive. Further, the outcome in [5] was inactive.

As to `CCCCCCCC/C=C\CCCCCCCC(=O)OCC(O)CO` (stereo unspecified), the outcome in experiment [9], in experiment [7], in [1], in experiment [4] and in experiment [5] was inactive. For the same molecule, the results for the AC50 in [2], in experiment [3] and in experiment [6] were 70.9 µM (active), 71.1 µM (active) and 90.1 µM (active), respectively.

Take `C[C@]12CC[C@H]3C(=CCc4cc(O)ccc43)[C@@H]1CCC2=O`: the concentration at half-maximal activity (AC50) in [9] was 0.284 µM (active); in experiment [2] it was 9.93 µM (active). The result in experiment [8], in experiment [3], in experiment [4] and in experiment [5] was inactive.

In the case of `O=C1C=CC(=O)N1c1ccccc1`, the molecule was called inactive in experiment [10], in [9], in experiment [7], in experiment [1], in experiment [4] and in [5].

With `F[Si-2](F)(F)(F)(F)F`, the outcome in experiment [9], in experiment [7], in experiment [1], in experiment [2], in [6] and in [4] was inactive. The result in [5] was inactive.

On to `CCN=c1cc2oc3cc(NCC)c(C)cc3c(-c3ccccc3C(=O)OCC)c-2cc1C`, for which the AC50 in [10] is 25 µM (active); in experiment [7] it was 76.4 µM (active); in experiment [2], 1.36 µM (active); in [3], 0.603 µM (active); in experiment [6] it was 0.769 µM (active); in experiment [5] it was 4.08 µM (active). Also, the call in [9], in [1], in experiment [8] and in [4] was inactive.

In the case of `CCCCCCCC/C=C\CCCCCCCC(=O)N(C)CC(=O)O`, the molecule was classed as inactive in experiment [10], in experiment [7], in experiment [1], in experiment [8], in [3] and in experiment [4]. Moreover, the outcome in experiment [5] was inactive. Also, in [2], the AC50 was 72.6 µM (active).

As for `Cc1ccc(O)c(-n2nc3ccccc3n2)c1`, the concentration at half-maximal activity (AC50) in experiment [10] is 6.65 µM (active); in experiment [2] it was 50 µM (active). Also, the result in [7], in experiment [1], in experiment [8], in experiment [3], in [6] and in experiment [4] was inactive. The outcome in experiment [5] was inactive.

On to `CCC(Cc1c(I)cc(I)c(N)c1I)C(=O)O` (stereo unspecified), for which the molecule was called inactive in experiment [10], in experiment [1], in [2], in experiment [8], in experiment [3] and in [4]. For the same molecule, the molecule was classed as inactive in [5].

Consider `CCOC(=O)C1CC(=O)C(=C(O)C2CC2)C(=O)C1` (stereo unspecified), for which the outcome in experiment [7], in experiment [1], in [2], in experiment [3], in [6] and in experiment [4] was inactive. Also, the call in experiment [5] was inactive.

Regarding `CCCCCCCCCCCCCC[P+](CCCC)(CCCC)CCCC`, the outcome in experiment [10], in experiment [9], in experiment [7], in [4] and in [5] was inactive. For the same molecule, the AC50 in experiment [1] is 12.2 µM (active).

With `CC(=O)CCC(C)C`, the molecule was called inactive in experiment [1], in experiment [2], in experiment [3], in experiment [4] and in experiment [5].

For `OCC1CCCO1` (stereo unspecified), the molecule was classed as inactive in experiment [9], in experiment [7], in experiment [1], in [2], in experiment [4] and in experiment [5].

Regarding `CCCCCCCCCCCCC[N+](C)(C)Cc1ccccc1`, the concentration at half-maximal activity (AC50) is 8.86 µM (active) in [10] and 18.1 µM (active) in experiment [1]. Besides, the outcome in experiment [9], in [7], in experiment [4] and in experiment [5] was inactive.

For `CC(C)(C)c1cc(CCC(=O)OCC(COC(=O)CCc2cc(C(C)(C)C)c(O)c(C(C)(C)C)c2)(COC(=O)CCc2cc(C(C)(C)C)c(O)c(C(C)(C)C)c2)COC(=O)CCc2cc(C(C)(C)C)c(O)c(C(C)(C)C)c2)cc(C(C)(C)C)c1O`, the call in experiment [10], in experiment [7], in experiment [1], in [2], in experiment [8] and in [3] was inactive. The molecule was classed as inactive in experiment [6] and in [5].

These data come from PubChem BioAssay (EPA / NIEHS).
